Among the data in PubChem BioAssay (EPA / NIEHS) are outcome and AC50 values, retold here.

Read-out in experiment [1]: Epidermal growth factor receptor (EGFR), EGFR (gene 1956)
The experiment is described as follows: BSK_hDFCGF_EGFR: BioMAP Diversity Plus: hDFCGF Assay for Epidermal growth factor receptor (EGFR) Biomarker Activity (AID 2283057). Conditions: primary human foreskin fibroblasts; actives raise or lower the signal. Summed up:
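Dosing human primary skin fibroblasts, then measuring surface EGFR by ELISA at 24 h, gives the endpoint; gains and losses relative to DMSO were fitted in both directions.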

Read-out in experiment [2]: Interleukin-8 (IL8), CXCL8 (gene 3576)
The experiment is described as follows: BSK_hDFCGF_IL8: BioMAP Diversity Plus: hDFCGF Assay for Interleukin-8 (IL8) Biomarker Activity (AID 2283058). Particulars: primary human foreskin fibroblasts; actives raise or lower the signal. Summed up:
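Cells used are human skin primary fibroblasts. Chemical is added, cultures run 24 h, then IL-8 is quantified by ELISA, and gain or loss versus DMSO control is fitted in both directions.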

A short description of experiment [3]: BSK_hDFCGF_Proliferation: Cell Proliferation Assessment in the BioMAP Diversity Plus: hDFCGF Assay (AID 2283059).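 Also: curves fitted for both rise and fall of signal versus DMSO baseline.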 Conditions: primary human foreskin fibroblasts. In a few lines:
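This proliferation readout used SRB total-protein staining of human foreskin fibroblasts […], normalized to DMSO with bidirectional curve fitting.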

The nature of experiment [4]: BSK_hDFCGF_SRB: Viability Assessment in the BioMAP Diversity Plus: hDFCGF Assay (AID 2283061).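 Also: cells exposed to compound for 24 h before the read.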 Particulars: primary human foreskin fibroblasts. In a few lines: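 Readout is SRB absorbance at 560 nm, reflecting total protein in parallel cultures of human foreskin fibroblasts harvested 24 h after chemical dosing. Activity was fitted bidirectionally relative to DMSO.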

Read-out in experiment [5]: TIMP metallopeptidase inhibitor 1 (TIMP1), TIMP1 (gene 7076)
The experiment is described as follows: BSK_hDFCGF_TIMP1: BioMAP Diversity Plus: hDFCGF Assay for TIMP metallopeptidase inhibitor 1 (TIMP1) Biomarker Activity (AID 2283062). Particulars: primary human foreskin fibroblasts; actives raise or lower the signal. In a few lines:
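Human skin fibroblasts (primary), hDFCGF system; compound exposure 24 h; TIMP-1 by ELISA; bidirectional fit vs DMSO negative control; overt cytotoxicity by SRB in parallel wells.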

Read-out in experiment [6]: Vascular cell adhesion molecule 1 (VCAM1), VCAM1 (gene 7412)
As to the kind of experiment: BSK_hDFCGF_VCAM1: BioMAP Diversity Plus: hDFCGF Assay for Vascular cell adhesion molecule 1 (VCAM1) Biomarker Activity (AID 2283065).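 As to AC50: VCAM-1 protein level quantified by ELISA after 24 h chemical exposure.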 Conditions: primary human foreskin fibroblasts; actives raise or lower the signal. In a few lines: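 Human foreskin fibroblast primary cells, chemical exposure 24 h; VCAM-1 by ELISA; bidirectional fit, DMSO = negative control/baseline.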

Read-out in experiment [7]: Plasminogen activator inhibitor-1 (PAI1), SERPINE1 (gene 5054)
As to the kind of experiment: BSK_hDFCGF_PAI1: BioMAP Diversity Plus: hDFCGF Assay for Plasminogen activator inhibitor-1 (PAI1) Biomarker Activity (AID 2283066). Particulars: primary human foreskin fibroblasts; actives raise or lower the signal. In a few lines:
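Fibroblasts from human foreskin were treated with test chemical. After 24 h, PAI-1 was measured by ELISA. Activity was fitted in both directions relative to DMSO.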

Read-out in experiment [8]: Intercellular Adhesion Molecule 1 (ICAM1), ICAM1 (gene 3383)
As to the kind of experiment: BSK_KF3CT_ICAM1: BioMAP Diversity Plus: KF3CT Assay for Intercellular Adhesion Molecule 1 (ICAM1) Biomarker Activity (AID 2283067). Particulars: primary human keratinocytes with fibroblasts; actives raise or lower the signal. In a few lines: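 ICAM-1 levels are measured by ELISA 24 h after dosing a primary human co-culture of keratinocytes and foreskin fibroblasts. Activity in either direction is fitted relative to DMSO vehicle.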

Read-out in experiment [9]: Interferon-gamma inducible Protein 10 (IP10), CXCL10 (gene 3627)
The experiment is described as follows: BSK_KF3CT_IP10: BioMAP Diversity Plus: KF3CT Assay for Interferon-gamma inducible Protein 10 (IP10) Biomarker Activity (AID 2283068). Conditions: primary human keratinocytes with fibroblasts; actives raise or lower the signal. Summed up:
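Signal is secreted/surface IP-10 by ELISA in a human primary skin co-culture of keratinocytes and foreskin fibroblasts, taken 24 h post-dosing; DMSO served as negative control.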

Experiment [10] can be described thus: BSK_KF3CT_SRB: Viability Assessment in the BioMAP Diversity Plus: KF3CT Assay (AID 2283069).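 Also: read 24 h after compound addition; fitted for both signal gain and loss against DMSO baseline.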 Particulars: primary human keratinocytes with fibroblasts. In a few lines:
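Overt cytotoxicity is assessed as total protein by sulforhodamine B staining in parallel human skin co-cultures at 24 h after dosing. DMSO serves as negative control and baseline.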

Read-out in experiment [11]: TIMP metallopeptidase inhibitor 2 (TIMP2), TIMP2 (gene 7077)
As to the kind of experiment: BSK_KF3CT_TIMP2: BioMAP Diversity Plus: KF3CT Assay for TIMP metallopeptidase inhibitor 2 (TIMP2) Biomarker Activity (AID 2283071). Particulars: primary human keratinocytes with fibroblasts; actives raise or lower the signal. In a few lines: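 Chemicals were dosed onto human skin primary co-cultures of keratinocytes and foreskin fibroblasts, and TIMP-2 was measured by ELISA after 24 hours. Activity in either direction was fitted relative to DMSO.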

Read-out in experiment [12]: C-C motif chemokine 2 (Homo sapiens) (UniProt P13500)
The experiment is described as follows: BSK_KF3CT_MCP1: BioMAP Diversity Plus: KF3CT Assay for Monocyte Chemoattractant Protein 1 (MCP1/CCL2) Biomarker Activity (AID 2283073). Particulars: primary human keratinocytes with fibroblasts; actives raise or lower the signal. Summed up:
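ELISA readout of MCP-1 after 24 h chemical dosing of a human skin primary co-culture of keratinocytes and foreskin fibroblasts. Activity was fitted in both directions against DMSO.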

Read-out in experiment [13]: Matrix Metallopeptidase 9 (MMP9), MMP9 (gene 4318)
As to the kind of experiment: BSK_KF3CT_MMP9: BioMAP Diversity Plus: KF3CT Assay for Matrix Metallopeptidase 9 (MMP9) Biomarker Activity (AID 2283074).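 As to AC50: MMP9 protein level quantified by ELISA in the co-culture.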 Conditions: primary human keratinocytes with fibroblasts; actives raise or lower the signal. In a few lines:
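Values come from bidirectional fitting relative to DMSO of MMP-9 levels, which were measured by ELISA. Measurements were taken 24 h after chemical dosing of a keratinocyte and foreskin fibroblast co-culture.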

Read-out in experiment [14]: urokinase plasminogen activator (uPA), PLAU (gene 5328)
The experiment is described as follows: BSK_KF3CT_uPA: BioMAP Diversity Plus: KF3CT Assay for urokinase plasminogen activator (uPA) Biomarker Activity (AID 2283075). Conditions: primary human keratinocytes with fibroblasts; actives raise or lower the signal. Summed up: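 Values derive from bidirectional fitting against DMSO controls. Keratinocyte/foreskin fibroblast co-cultures received chemical; 24 h later uPA was detected by ELISA, with SRB total-protein staining in parallel wells for overt cytotoxicity.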

Read-out in experiment [15]: E-selectin (Homo sapiens) (UniProt P16581)
As to the kind of experiment: BSK_LPS_Eselectin: BioMAP Diversity Plus: LPS Assay for Eselectin Biomarker Activity (AID 2283077). Conditions: primary human HUVEC with PBMC; actives raise or lower the signal. In a few lines:
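Primary human vascular co-culture (endothelium plus PBMC) was dosed with chemical, then E-selectin quantified by ELISA at 24 h. Endpoint values derive from bidirectional curve fitting relative to DMSO.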

Read-out in experiment [16]: Interleukin-8 (IL8), CXCL8 (gene 3576)
The experiment is described as follows: BSK_LPS_IL8: BioMAP Diversity Plus: LPS Assay for Interleukin-8 (IL8) Biomarker Activity (AID 2283078). Particulars: primary human HUVEC with PBMC; actives raise or lower the signal. Summed up: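 Readout is IL-8 by ELISA, taken 24 h after compounds were added to LPS-stimulated endothelial/PBMC co-cultures. Both increases and decreases relative to DMSO control were scored through bidirectional fitting.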

Experiment [17] is described as follows: BSK_LPS_SRB: Viability Assessment in the BioMAP Diversity Plus: LPS Assay (AID 2283079).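 Also: total protein by sulforhodamine B absorbance as a cytotoxicity measure; measured one day after compound addition; fitted in both directions against DMSO so loss or gain of signal counts.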 Conditions: primary human HUVEC with PBMC. Summed up:
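Readout is SRB absorbance at 560 nm (0.1% stain, TCA-fixed parallel cultures) as a total-protein cytotoxicity measure. Cells: primary human umbilical vein endothelium plus peripheral blood mononuclear cells, 24 h after chemical exposure; DMSO served as baseline.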

Read-out in experiment [18]: Interleukin-1 alpha (IL1a), IL1A (gene 3552)
The experiment is described as follows: BSK_LPS_IL1a: BioMAP Diversity Plus: LPS Assay for Interleukin-1 alpha (IL1a) Biomarker Activity (AID 2283080). Particulars: primary human HUVEC with PBMC; actives raise or lower the signal. In a few lines:
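ELISA read-out of IL-1 alpha from a human primary vascular co-culture (endothelium plus PBMC) under LPS, sampled 24 hours post-dosing. Activity was fitted in both directions relative to DMSO controls.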

The nature of experiment [19]: BSK_LPS_PGE2: BioMAP Diversity Plus: LPS Assay for Prostaglandin E2 (PGE2) Biomarker Activity (AID 2283082). Conditions: primary human HUVEC with PBMC; actives raise or lower the signal. Summed up: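 Compounds were added to the LPS co-culture of endothelium and PBMC, and PGE2 was measured by ELISA after 24 h. Responses in either direction were fitted with DMSO as baseline.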

Read-out in experiment [20]: Macrophage colony-stimulating factor (MCSF), CSF1 (gene 1435)
The experiment is described as follows: BSK_LPS_MCSF: BioMAP Diversity Plus: LPS Assay for Macrophage colony-stimulating factor (MCSF) Biomarker Activity (AID 2283083). Particulars: primary human HUVEC with PBMC; actives raise or lower the signal. In a few lines:
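ELISA readout of M-CSF after 24 h compound exposure in a human endothelial/PBMC co-culture. Activity, in either direction, is fitted relative to DMSO vehicle.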

As a reminder, the AC50 is the midpoint of the concentration-response curve, whichever way the signal moves.

“And” between values parts separate entries of the source, which are not always exact repeats. Identical values can stand only once. The source made the active and inactive calls. The calls were made as follows: active = hit-call score of the fitted dose curve at least 0.9, where 1 is the maximum; inactive = score below 0.9.

E-selectin (Homo sapiens), sequence (P16581 whole entry, looked up): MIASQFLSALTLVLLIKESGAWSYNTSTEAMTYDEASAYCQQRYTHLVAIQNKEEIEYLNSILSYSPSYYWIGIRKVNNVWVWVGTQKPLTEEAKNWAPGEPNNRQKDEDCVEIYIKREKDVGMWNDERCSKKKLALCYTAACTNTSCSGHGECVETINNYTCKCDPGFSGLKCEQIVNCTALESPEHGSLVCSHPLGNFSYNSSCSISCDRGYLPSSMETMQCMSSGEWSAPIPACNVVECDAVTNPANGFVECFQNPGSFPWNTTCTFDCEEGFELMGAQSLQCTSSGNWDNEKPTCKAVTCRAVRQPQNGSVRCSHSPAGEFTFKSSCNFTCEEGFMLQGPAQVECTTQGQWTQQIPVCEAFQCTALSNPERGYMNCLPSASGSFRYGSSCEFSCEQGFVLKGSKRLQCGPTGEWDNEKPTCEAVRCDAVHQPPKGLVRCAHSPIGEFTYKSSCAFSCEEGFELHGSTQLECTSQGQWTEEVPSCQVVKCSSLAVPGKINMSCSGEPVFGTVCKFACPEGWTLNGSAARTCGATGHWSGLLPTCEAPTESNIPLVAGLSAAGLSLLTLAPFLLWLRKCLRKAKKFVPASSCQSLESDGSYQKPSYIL

Turning to `CN(C)c1ccc(C(c2ccccc2)c2ccc(N(C)C)cc2)cc1`, the outcome in experiment [1], in experiment [2], in [4], in [5], in [6] and in [7] was inactive. Besides, the outcome in experiment [8], in [9], in experiment [10], in [11], in experiment [12] and in experiment [14] was inactive. For the same compound, the outcome in experiment [19] was inactive. Besides, the concentration at half-maximal activity (AC50) in experiment [3] is 3.87 µM (active); in [13], 13.6 µM (active); in [15] it was 15.6 µM (active); in experiment [16] it was 15.2 µM (active); in [17], 12.5 µM (active); in experiment [18], 34.7 µM (active). Also, in experiment [20], the AC50 is 8.45 µM (active).
As to `CCCCCCCCCCCCCCCCCC[N+](C)(C)C`, the AC50 is 2.81 µM (active) in experiment [1]; 8.41 µM (active) in experiment [2]; 0.388 µM (active) in [3]; 1.34 µM (active) in [4]; 3.47 µM (active) in experiment [5]; 2.33 µM (active) in [6]. For the same compound, the AC50 in experiment [7] was 1.13 µM (active); in [8], 3.6 µM (active); in [9], 3.66 µM (active); in experiment [10] it was 2.49 µM (active); in experiment [11], 1.2 µM (active); in experiment [12], 3.36 µM (active). For the same compound, the AC50 in experiment [13] was 3.32 µM (active); in experiment [14] it was 3.33 µM (active); in experiment [15] it was 8.27 µM (active); in experiment [16], 7.3 µM (active); in experiment [17], 2.72 µM (active); in experiment [18], 1.22 µM (active). Besides, in [20], the AC50 was 5 µM (active). For the same compound, in [19], the outcome was inactive.
In the case of `CN(C)Cc1cc(C(C)(C)C)c(O)c(C(C)(C)C)c1`, the result in experiment [1], in [2], in experiment [4], in [5], in experiment [7] and in [8] was inactive. Also, the result in experiment [9], in [10], in experiment [11], in [12], in experiment [13] and in experiment [14] was inactive. For the same compound, the result in [15], in experiment [16], in experiment [17], in experiment [18], in experiment [19] and in experiment [20] was inactive. The AC50 in [3] is 23.9 µM (active) and 24.5 µM (active); in experiment [6], 12.1 µM (active) and 20 µM (active).
As to `Cc1cc(-n2nc3ccc(Cl)cc3n2)c(O)c(C(C)(C)C)c1`, the result in experiment [1], in experiment [2], in [3], in experiment [4], in experiment [5] and in experiment [6] was inactive. For the same compound, the result in experiment [7], in experiment [8], in experiment [9], in experiment [10], in experiment [11] and in experiment [12] was inactive. The result in [13], in experiment [14], in [15], in experiment [16], in [17] and in experiment [18] was inactive. For the same compound, the result in experiment [19] and in experiment [20] was inactive.
